This is a sample that favours compounds with a hit; in the whole collection about 1.6% have one here.
GASC-1 inh = human JMJD2C demethylase inhibition | AID 2099 | inhibition, % at 2.35 µM | Q9H3R0 | 330,000 compounds, 0.069% hits | GST-JMJD2C(1-420) H3K9me3 demethylation, DELFIA europium;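 active means more than half of a compound's replicate wells show inhibition beyond 50%, single wells judged on their own value; inconclusive means some, but no more than half, of replicates pass 50% inhibition; inactive means no replicate passes 50% inhibition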;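 further: signal counts dimethyl H3K9 product captured on neutravidin plate; 0% = median of DMSO wells and 100% = 0.3 times that DMSO median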
Target sequence (Q9H3R0 1-420 limits assumed): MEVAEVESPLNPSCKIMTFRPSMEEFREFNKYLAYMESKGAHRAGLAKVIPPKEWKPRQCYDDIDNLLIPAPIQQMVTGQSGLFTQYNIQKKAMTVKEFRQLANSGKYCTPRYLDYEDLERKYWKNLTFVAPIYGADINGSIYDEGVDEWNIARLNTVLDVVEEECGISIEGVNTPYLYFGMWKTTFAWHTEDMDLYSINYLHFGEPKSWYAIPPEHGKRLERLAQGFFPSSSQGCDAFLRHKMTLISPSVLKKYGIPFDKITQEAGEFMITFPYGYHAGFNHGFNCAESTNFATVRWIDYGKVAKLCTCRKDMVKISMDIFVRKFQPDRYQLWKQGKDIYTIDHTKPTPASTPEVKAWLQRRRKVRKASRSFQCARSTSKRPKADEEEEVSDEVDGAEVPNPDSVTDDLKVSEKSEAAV
VLA-4 inh = inhibition in a human VLA-4 binding assay | P13612 | VLA-4 expressing cells, ligand binding flow cytometry | inhibition, % (about 7 µM as worked out from the volumes in the protocol) | 330,000 compounds, 0.2% hits | AID 2557; in the data active means inhibition above about 50%
PREPL inhibitor = inhibits the human prolyl oligopeptidase-like enzyme | Q4J6C6 | 320,000 compounds, 0.68% hits | recombinant PREPL, fluorescence polarization activity-based probe | inhibition, % at 5.96 µM; in the data active means inhibition above about 43%;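 further: 0% = enzyme with DMSO and 100% = wells lacking enzyme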
DSG3 Ab inh = inhibitors of pemphigus antibody binding to human desmoglein-3; P32926; DSG3-coupled beads, scFv-anti-DSG3-GFP binding, flow cytometry; active compounds read low; binding (percent of control), % at 10 µM; 310,000 compounds, 0.48% hits; AID 588358;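 active means binding more than 3 SD below its plate's average and above zero; inconclusive means below that plate limit but binding exactly zero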;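 further: hits lower antibody fragment binding to DSG3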
GRK2 inh = blocks RNA aptamer binding to human GRK2. P25098. bead flow cytometry, FAM-aptamer displacement from GRK2. inhibition of aptamer binding, % at 10 µM. 330,000 compounds, 0.59% hits;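 active means inhibition of aptamer binding above 40%, roughly 3 SD of noise, on plates passing a quality check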;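 further: median bead fluorescence of bound FAM aptamer so fluorescent compounds give negative values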
GRK2 CP1 = confirmation of human GRK2 inhibitors displacing RNA aptamer | bead-bound GRK2, FAM-aptamer displacement, flow cytometry | shares compounds with GRK2 inh | 2,000 compounds, 4% hits | aptamer displacement, % at 10 µM | AID 504451;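 active means aptamer displacement above 40%, near three times the noise of non-fluorescent compounds, on plates passing quality checks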;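 further: negative values mostly reflect intrinsic compound fluorescence rather than true enhancement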
Aptamer quench = quenches fluorescent RNA aptamer, GRK2 hit artifact; Fluorescent RNA aptamer beads, quenching, flow cytometry; active compounds read high; 110 tested, under 10 active; fluorescence change (kMESF span), kMESF (test concentration not listed); shares compounds with GRK2 inh;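 active means compounds whose bead fluorescence drops by more than 37 kMESF across the dose range, marking them as dye quenchers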
Aptamer quench SP = quenches fluorescent RNA aptamer, GRK2 hit artifact; shares compounds with GRK2 inh; Carboxyfluorescein RNA aptamer on beads, flow cytometry quenching; active compounds read low; fluorescence response (% of DMSO), % at 10 µM; 2,000 tested, under 10 active; AID 504580;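 active means compounds that quench the bead-bound fluorescent RNA probe, cutting fluorescence to under half of the solvent control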;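 further: counterscreen run without GRK2 so only probe quenching by compound is measured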
GRK2 confirm 2 = human GRK2 inhibition confirmation, cherry pick 2 | shares compounds with GRK2 inh | bead-bound GRK2, FAM-aptamer displacement, flow cytometry | 360 tested, under 10 active | inhibition of aptamer binding, % at 10 µM;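 active means inhibition of aptamer binding above 40%, about triple the noise seen with nonglowing compounds, on plates passing quality control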;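 further: negative values mostly come from compounds that fluoresce themselves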
FAM quench CP2 = aptamer fluorescence quenching in GRK2 counter-screen; shares compounds with GRK2 inh; carboxyfluorescein RNA aptamer beads, flow cytometry quenching; active compounds read low; fluorescence response vs DMSO, % at 10 µM; 360 tested, under 10 active;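 active means response vs DMSO under 50%, meaning signal dropped by over half, treated as fluorescence quencher; inconclusive means no clear call, values can overlap the other calls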;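 further: labelled aptamer on streptavidin beads without GRK2 as a quench counter-screen; 100% = bead fluorescence of DMSO wells and lower means quenching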
* hit, by the source's call; i = inactive; ? = inconclusive; . = not tested or not shown.

SMILES	GASC-1 inh	VLA-4 inh	PREPL inhibitor	DSG3 Ab inh	GRK2 inh	GRK2 CP1	Aptamer quench SP	others
CCC1CCc2sc(C(=O)OCC(=O)N(CCOC)c3c(N)n(Cc4ccccc4)c(=O)[nH]c3=O)cc2C1 (stereo not drawn)	9	4	-2	105	5	.	.
Cc1cc2ccccc2n1CCNC(=O)C1CC1	-3	-3	8	97	32	.	.
CCc1ccc(C(=O)Nc2ccc(OC)c(S(=O)(=O)N3CCOCC3)c2)cc1	14	0	0	107	3	.	.
CNC(=O)c1ccc(-c2ccc(OC)cc2)s1	-2	5	-13	100	0	.	.
O=C1C=C(Nc2ccccc2O)c2ccccc2C1=O	i	-197	13	94	0	.	.
COc1ccc(Cc2nnc(SCC(=O)Nc3ccccc3C)n(N)c2=O)cc1	15	-8	13	121	100*	-4	96
CCOc1ccc(NC(=O)CCS(=O)(=O)c2ccc3c(c2)CCCN3C(C)=O)cc1	25	-3	9	.	4	.	.
Cc1ccc(NC(=O)Cn2c(=O)oc3ccccc32)cc1	-11	8	11	113	0	.	.
CC1CCCN(S(=O)(=O)c2ccc(NC(=O)C3CC(=O)N(c4ccccc4)C3)cc2)C1 (stereo not drawn)	-2	6	12	.	100*	3	102
O=C(NCCO)c1ccc2c(c1)S(=O)(=O)c1ccccc1C2=O	-6	-8	15	105	0	.	.
Cc1cc(C)c(CC(=O)c2ccccc2)c(C)c1	.	.	.	121	.	.	.
COCCN(C(=O)CSc1nnc(C)n1-c1ccccc1)c1c(N)n(Cc2ccccc2)c(=O)[nH]c1=O	-1	5	-2	102	0	.	.
Cc1c(C(=O)NNC(=O)c2ccncc2)oc2ccc(Br)cc12	-6	2	-16	96	0	.	.
CCn1c(=S)sc2c(=O)n(CC(=O)Nc3ccccc3C(F)(F)F)c(C)nc21	-4	9	13	120	59*	-12	97
CCN(CC)C(=O)c1ccccc1NS(=O)(=O)c1ccc(OC)c(C(=O)N2CCOCC2)c1	16	-7	-1	117	61*	-2	100
COC(=O)c1ccccc1-c1ccc(/C=N/NC(=O)c2cc3ccccc3o2)o1	8	-8	15	111	2	.	.
O=c1c2ccccc2nnn1CSc1ccccc1	6	3	-2	.	97*	.	.	GRK2 confirm 2=13;FAM quench CP2=100
O=C1CCCN1CCCNS(=O)(=O)c1ccc(F)cc1F	1	22	7	105	2	.	.
O=C(NCc1ccc2c(c1)OCO2)c1ccc(CSCc2ccc(Cl)cc2)o1	2	11	-5	.	51*	.	.	GRK2 confirm 2=-22;FAM quench CP2=105
CCOCCc1nnc(NC(=O)CCS(=O)(=O)c2ccccc2)s1	6	5	4	106	5	6	97
CC(C)C1CC(C(=O)Nc2ccccc2)C(=O)O1 (stereo not drawn)	1	6	0	99	1	.	.
C=C(C)C(=O)Nc1cccc(C2=NOC3(C2)C[C@@H](C(N)=O)N(C(=O)/C=C/CC)C3)c1 (stereo partly drawn)	13	22	-4	99	61*	41*	99	Aptamer quench=11
O=P(c1ccccc1)(c1ccccc1)c1cc(S(=O)(=O)O)ccc1O	-5	8	.	90	74*	52*	98	Aptamer quench=1.5
CN(C)S(=O)(=O)c1cccc(NC(=O)COC(=O)/C=C/c2ccc(Br)o2)c1	17	22	-8	96	0	.	.
COC(CNC(=O)c1ccc2c(c1)nc(C)n2-c1ccc(F)c(F)c1)OC	10	3	7	.	2	.	.
SMILES	GASC-1 inh	VLA-4 inh	PREPL inhibitor	DSG3 Ab inh	GRK2 inh	GRK2 CP1	Aptamer quench SP	others
O=C(CCS(=O)(=O)c1ccc(Br)cc1)Nc1ccccn1	-8	-24	0	102	14	4	99
CCc1ccc2nc3c(c(C(=O)O)c2c1)CCC3	-9	0	-8	104	13	.	.	GRK2 confirm 2=13;FAM quench CP2=101
Cc1ccc(N2C(=O)N(CC(=O)Nc3ccc([N+](=O)[O-])cc3)C(=O)C2C)cc1 (stereo not drawn)	33	6	12	113	100*	.	.	GRK2 confirm 2=11;FAM quench CP2=99
Cc1ccc2nc(SCC(=O)Nc3ccc4c(c3)OCCO4)[nH]c2c1	-8	3	-6	101	1	.	.	GRK2 confirm 2=19;FAM quench CP2=101
CCOCCCNC(=O)C(NC(=O)C1CCC(=O)N1)c1ccc(C)cc1 (stereo not drawn)	-35	-6	10	94	45*	3	95
O=C(Cc1cccs1)NCc1cccc(Br)c1	-1	-4	.	105	55*	2	102
O=C(O)Cc1ccc(NC(=O)c2ccc(NC(=O)c3ccco3)cc2)cc1	-13	-6	10	101	48*	1	98
Cc1ccc(S(=O)(=O)Nc2cc(Cl)c(O)c3ncccc23)cc1	9	-12	6	.	55*	.	.	GRK2 confirm 2=-30;FAM quench CP2=111
CCC(=O)N1CCc2cc(S(=O)(=O)CCC(=O)NCc3cccs3)ccc21	0	10	2	80	0	.	.	GRK2 confirm 2=12;FAM quench CP2=99
C=CCOc1c(CNC2CCCC2)cc(Cl)cc1OC	9	4	-7	111	87*	-2	102
Cc1cc(=O)c2ccccc2[nH]1	8	4	0	.	37	1	98
CC(C)NC(=S)NNc1ncnc2sc3c(c12)CC(C)(C)OC3	6	-2	2	92	1	.	.
OC1CCN(C(=S)NCCc2ccccc2)CC1	3	6	9	99	0	.	.
Cc1ccc(NC(=O)CCS(=O)(=O)c2cccc3nonc23)cc1	-7	1	-11	93	1	.	.
COc1cc2sc3cc(NCC[C@@H]4CCCN4C)ccc3c(=O)c2cc1OC	20	2	42	114	77*	.	.	GRK2 confirm 2=-23;FAM quench CP2=97
CCC1CC(C(=O)Nc2ccccc2)C(=O)O1 (stereo not drawn)	-11	1	7	108	69*	0	101
